Drawing on the supplement of paper PMC13380429, this text covers morphology score for twelve molecules.

The structures appear in SMILES notation.

In this experiment the test system is Vero E6 infected with SARS-CoV-2. Briefly: morphology score (similarity to uninfected cells); higher = more like uninfected cells. The settings on record: 24 h.
On to `CCCCCCNC(=O)n1cc(F)c(=O)[nH]c1=O` [Carmofur] (0.833333 µM), for which the morphology score came to 0.222.

As for `O=[N+]([O-])O[C@@H]1CO[C@H]2[C@@H]1OC[C@@H]2O` [isosorbide-mononitrate] (10 µM), the morphology score was -0.103.

`Cc1onc(-c2ccccc2)c1-c1ccc(S(N)(=O)=O)cc1` [valdecoxib] (10 µM) gave a morphology score of -0.0646.

For the molecule `C[C@@H]1COC(Nc2ccc3ncnc(Nc4ccc(OCc5nccs5)c(Cl)c4)c3c2)=N1` (10 µM), the morphology score is -0.156.

In turn, `C[C@@H]1CN(CCCn2c3ccccc3c3ccccc32)C[C@H](C)N1` [rimcazole] (10 µM) came in with a morphology score of 0.623.

Take `C[C@H](NC(=O)C(C)(C)Oc1ccc(C(F)(F)F)cn1)[C@@H](Cc1ccc(Cl)cc1)c1cccc(C#N)c1` [taranabant] (10 µM): the morphology score was found to be 0.1.

`CCCc1cc(C(N)=S)ccn1` [protionamide] (10 µM): the morphology score is 0.198.

Turning to `CO[C@@]1(NC(=O)CSCC#N)C(=O)N2C(C(=O)O)=C(CSc3nnnn3C)CS[C@@H]21` [cefmetazole] (10 µM), the morphology score is 0.148.

On to `CC(=O)NCCC(=O)N[C@@H](Cc1c[nH]cn1)C(=O)O` [N-acetylcarnosine] (10 µM), for which the morphology score was -0.122.

In turn, `COC(=O)/C=C/c1cccc(N(Cc2ccc(-c3ccc(N(C)C)cc3)cc2)C(=O)C2CCCCC2)c1` [fexaramine] (10 µM) gave a morphology score of 0.272.

Regarding `Oc1cc2c(cc1O)[C@@H]1c3ccc(O)c(O)c3OC[C@]1(O)C2` [hematoxylin] (10 µM), the morphology score is -0.0601.

For the molecule `Cc1cn([C@@H]2C[C@@H](O)[C@H](CO)O2)c(=O)[nH]c1=O` [telbivudine] (10 µM), the morphology score is -0.036.
